Bioassay records from PubChem.
The list is not random: actives were taken first. Their share in the collection is about 1%.
FadD28 binding = inhibitors of Mycobacterium tuberculosis FadD28 bisubstrate binding | FadD28 bisubstrate probe binding, fluorescence polarization | inhibition, % at 12.5 µM | hit rate 0.22% among 360,000; in the data active means inhibition above about 8.5%, passing the limit was not always enough; inconclusive means no clear call, values can overlap the other calls
PrP UTR inh = inhibition of PrP 5' UTR reporter expression; cell-based PrP 5' UTR mRNA reporter, plate reader; inhibition, % (test concentration not listed); hit rate 0.35% among 340,000; AID 488862; in the data active means inhibition above about 52%
PriA SSB inh = blocks PriA binding to SSB C-terminal tail; AlphaScreen SSBct-PriA binding, biotinylated peptide; hit rate 0.6% among 430,000; inhibition, % at 33 µM; in the data active means inhibition mostly above about 37%, no sharp cut-off; inactive means mostly below about 20%
Mtb BioA inh = blocks M. tuberculosis BioA enzyme activity. purified M. tuberculosis BioA enzyme, plate reader. inhibition, % at 9.99 µM. hit rate 0.096% among 360,000; in the data active means inhibition above about 40%; inconclusive means no clear call, values can overlap the other calls
Mtb hypoxia inh = Mtb hypoxia fluorescent reporter inhibition | M. tuberculosis hypoxia-regulated fluorescent reporter, fluorescence | fluorescence inhibition, % (concentration not given with the values) | hit rate 0.1% among 300,000; in the data active means fluorescence inhibition mostly above about 23%, no sharp cut-off; inactive means mostly below about 17%
TcdB inh = TcdB glycohydrolase inhibition. TcdB glycohydrolase enzymatic assay, plate reader. inhibition, % at 9.99 µM. hit rate 0.24% among 350,000. AID 652162; in the data active means inhibition above about 10%
PrP 5UTR single = prion 5' UTR mRNA inhibition, cherry-pick retest; shares compounds with PrP UTR inh; cell-based prion protein 5' UTR reporter, plate reader; inhibition, % at 2.5 µM; hit rate 48% among 1,100; in the data active means inhibition above about 54%; inconclusive means no clear call, values can overlap the other calls
Numbers stand for hits; i = inactive; ? = inconclusive; nt = no result given.

SMILES	FadD28 binding	PrP UTR inh	PriA SSB inh	Mtb BioA inh	Mtb hypoxia inh	TcdB inh	PrP 5UTR single
COc1ccc(-c2csc(Nc3ccc(S(N)(=O)=O)cc3)n2)cc1	i	i	i	i	i	nt	nt
O=C(CCN1CCc2ccccc2C1)c1ccc2c(c1)OCCO2	i	i	i	i	i	nt	nt
Cc1cccc(S(=O)(=O)N2CCCCN3[C@H](C2)[C@H](c2ccc(-c4ccccc4)cc2)[C@@H]3CO)c1	nt	nt	nt	i	nt	i	nt
O=C(CCCc1ccccc1)c1ccc2c(c1)OCCO2	i	83	i	i	i	i	89
C[C@H]1O[C@@H](OC2CC[C@]3(C=O)[C@H]4CC[C@]5(C)[C@@H](C6=CC(=O)OC6)CC[C@]5(O)[C@@H]4CC[C@]3(O)C2)CC2OC(C)(C)OC21 (stereo partly specified)	i	84.1	i	nt	nt	i	85.0
O=C(c1ccc(F)cc1)N1CCOCC1	i	69	i	i	i	i	i
COc1ccc(Nc2nc(-c3c(C)nc4ncccn34)cs2)cc1	i	65.5	i	nt	nt	i	86.9
O=C1CC(c2ccc(S(=O)(=O)NCc3ccccc3)cc2)CN1 (stereo unspecified)	i	i	i	i	nt	i	nt
Cc1ccc(C(=O)NCCCn2ccnc2)o1	i	72.9	i	i	nt	nt	i
O=C(NCCc1ccccc1)c1ccc2c(c1)OCCO2	i	88	i	i	nt	i	83
Cc1c(C)c2ccc(OCC(=O)N3CCN(c4ccccc4)CC3)cc2oc1=O	i	i	i	i	i	nt	nt
COc1cc2cc(C#N)c(SCC(=O)N3CCOCC3)nc2cc1OC	i	72	i	i	i	nt	i
COc1cccc(CNC(=O)C2(C)CCCN2C(=O)C(C)C)c1 (stereo unspecified)	i	nt	nt	i	nt	i	nt
CCNC(=O)CC1C(=O)N(CC)C(=S)N1NC(=O)c1cccnc1 (stereo unspecified)	i	80.3	i	i	i	i	i
CC(=O)n1cc(-c2ccncc2)c2ccccc21	i	55	i	i	i	i	i
O=C(CC1CCCCN1S(=O)(=O)c1ccccc1)NCc1cccs1 (stereo unspecified)	nt	nt	i	nt	nt	nt	nt
O=C(Cc1ccc(F)cc1)NC[C@H]1CCCN1c1ccccc1	nt	nt	i	nt	nt	nt	nt
O=C(N/N=C/c1c[nH]c2ccccc12)c1[nH]c2ccc(Br)cc2c1-c1ccccc1	i	68	nt	i	nt	i	88
CCOC(=O)C1=CN(CC2CCCCC2)CCC1=O	i	84	i	i	i	i	i
CC1CCCC=CC2CC(OC(=O)CN(C)C)CC2C(O)C=CC(=O)O1 (stereo unspecified)	i	80.6	i	nt	nt	i	90.3
O=c1c2ccccc2cnn1CCOc1ccccc1	i	71	i	i	i	nt	70
O=C(c1ccccc1F)N1CC[C@@H]2[C@H](CO)Nc3ccc(-c4ccccc4)cc3[C@@H]21	nt	nt	nt	i	nt	i	nt
CC(=O)Nc1cccc(NC(=O)Cc2csc(Nc3cccc(C(F)(F)F)c3)n2)c1	nt	nt	i	nt	nt	nt	nt
COc1ccc(C(=O)NN(C)c2nc(C(F)(F)F)nc3ccccc23)cc1	i	70.6	i	nt	i	i	90.2
CCC(=O)N1CCCCN2[C@@H](CO)[C@@H](c3ccc(/C=C/c4ccccc4)cc3)[C@@H]2C1	nt	nt	nt	i	nt	i	nt
SMILES	FadD28 binding	PrP UTR inh	PriA SSB inh	Mtb BioA inh	Mtb hypoxia inh	TcdB inh	PrP 5UTR single
C=CCN=C1NN=C(c2cc(C)n(CC=C)c2C)CS1	i	83	i	nt	i	i	79
Fc1ccc(-n2nnc(-c3cnc4ccccc4c3)n2)cc1	i	71.5	i	i	i	i	53.6
CCOC(=O)C1CCN(c2c([N+](=O)[O-])c(C(Cl)Cl)nn2-c2ccccc2)CC1	i	i	i	i	i	nt	nt
CC(=O)OC1CC(OC2C(O)CC(OC3C(O)CC(OC4CCC5(C)C(CCC6C5CCC5(C)C(C7=CC(=O)OC7)C(O)CC65O)C4)OC3C)OC2C)OC(C)C1OC1OC(CO)C(O)C(O)C1O (stereo unspecified)	i	94.4	i	nt	nt	i	67.6
COc1cc(OC)cc(C(=O)N2CCN(Cc3ccccc3Br)CC2)c1	i	85	i	nt	i	i	i
COc1ccc2[nH]c3c(=O)n(Cc4ccc(C(=O)N5CCCC5)cc4)c(=S)[nH]c3c2c1	i	i	i	nt	i	i	nt
Cc1[nH]n(-c2ccccc2)c(=O)c1C(=O)c1cccc(F)c1	i	61.7	i	nt	i	i	i
CCOC(=O)NC(=O)C(=CNc1ccccc1OC)C(=O)NC(=O)OCC	i	i	i	i	i	i	nt
Cc1nn(C2CCS(=O)(=O)C2)c(C)c1N1CCN(C(=O)c2cc(=O)c3ccccc3o2)CC1 (stereo unspecified)	nt	nt	i	nt	nt	nt	nt
CC(=O)NC1C(Oc2cc(C(F)(F)F)cc(C(F)(F)F)c2)OC(CO)C(O)C1O (stereo unspecified)	nt	nt	i	nt	nt	nt	nt
CC(=O)C[C@H](O)CC(=O)[C@H]1OC(=O)CCCCCc2ccccc21	i	i	i	i	i	i	nt
Nc1ccc(Nc2ccccc2N)cc1	i	i	i	nt	nt	nt	nt
C[C@H]1CN([C@@H](C)CO)C(=O)c2cc(C3=CCCC3)cnc2O[C@H]1CN(C)C(=O)c1ccc2c(c1)OCO2	nt	nt	nt	i	nt	i	nt
CN1C(=O)Cc2cc(S(=O)(=O)NCCc3ccc(Cl)cc3)ccc21	i	i	i	i	i	i	nt
Cc1cc(C)c(S(=O)(=O)N2CCN(C(=O)CCOc3ccccc3C)CC2)c(C)c1	i	88.3	i	i	i	i	i
O=C(CCc1ccccc1)c1ccc2c(c1)OCCCO2	i	i	i	i	i	nt	nt
O=C(NCC(O)c1ccccc1)c1ccc(Cl)c(S(=O)(=O)N2CCCCCC2)c1 (stereo unspecified)	nt	nt	i	nt	nt	nt	nt
COc1ccccc1CNC(=O)CCc1cn(C)c2ccccc12	i	66.2	i	i	i	i	i
COc1ccc(N2CCN(CCCn3c(=S)[nH]c4ncccc4c3=O)CC2)cc1	i	i	i	i	i	nt	nt
O=C(c1ccc(Br)cc1)c1cc([N+](=O)[O-])ccc1N1CCOCC1	i	i	i	nt	i	i	nt
O=C(NCCc1ccccc1)c1ccc2c(c1)OCCCO2	i	92	i	i	nt	i	91
CCN(CC)c1ccc(C2NC(=O)c3ccccc3N2)cc1 (stereo unspecified)	i	60.0	i	nt	nt	i	i
COc1cc2cc(c1Cl)N(C)C(=O)CC(OC(=O)C(C)N(C)C(C)=O)C1(C)OC1C(C)C1CC(O)(NC(=O)O1)C(OC)C=CC=C(C)C2 (stereo unspecified)	i	53	i	nt	nt	i	92
